From PubChem BioAssay AID1159580 (chemical genetic matrix, 2015)
About 2,000 (36%) of roughly 5,500 compounds were called active. Not shown: some 18% with an inconclusive outcome. Cut-off read from the data, not from the text of the source: active = normalized growth mostly below about 0.91 (no sharp cut-off); inconclusive = no clear call, values can overlap the other calls; inactive = mostly above about 0.92. The list shows a part of the results.

Assay: chemical genetic growth profiling, strain panel (AID 1159580);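 note: tested at 20 µM; growth read once vehicle control cultures reached saturation at 30 °C; 1 = growth at the plate median or of vehicle wells; lower values mean less growth of the strain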
Settings: growth OD

Measured: normalized growth

C=CC(C1=CC(=O)C(OC)=CC1=O)c1ccccc1 (configuration not stated)
inactive: S. cerevisiae deletion strains, locus YKL009W, strain mrt4, hits give low values 0.905 | S. cerevisiae deletion strains, locus YKL068W, hits give low values 0.977 | S. cerevisiae deletion strains, locus YKL085W, strain MDH1 (second series), hits give low values 0.954 | S. cerevisiae deletion strains, locus YKL085W, strain MDH1, hits give low values 0.954 | S. cerevisiae deletion strains, locus YKR026C, strain gcn3, hits give low values 0.987 | S. cerevisiae deletion strains, locus YKR091W, strain srl3, hits give low values 0.995 | S. cerevisiae deletion strains, locus YLL041C, strain sdh2, hits give low values 0.978 | S. cerevisiae deletion strains, locus YLR058C, strain SHM2, hits give low values 0.953 | S. cerevisiae deletion strains, locus YLR102C, strain apc9, hits give low values 0.949 | S. cerevisiae deletion strains, locus YLR268W, strain sec22, hits give low values 0.888 | S. cerevisiae deletion strains, locus YLR357W, strain rsc2, hits give low values 1.04 | S. cerevisiae deletion strains, locus YLR370C, strain arc18, hits give low values 0.949 | S. cerevisiae deletion strains, locus YLR371W, strain rom2, hits give low values 0.937 | S. cerevisiae deletion strains, locus YLR384C, strain iki3, hits give low values 0.978 | S. cerevisiae deletion strains, locus YML016C, strain PPZ1, hits give low values 0.959 | S. cerevisiae deletion strains, locus YML124C, strain tub3, hits give low values 0.963 | S. cerevisiae deletion strains, locus YMR058W, strain fet3, hits give low values 0.921 | S. cerevisiae deletion strains, locus YMR078C, strain ctf18, hits give low values 0.928 | S. cerevisiae deletion strains, locus YMR129W, hits give low values 0.988 | S. cerevisiae deletion strains, locus YMR231W, strain pep5, hits give low values 1.01 | S. cerevisiae deletion strains, locus YMR263W, strain SAP30, hits give low values 0.926 | S. cerevisiae deletion strains, locus YMR307W, strain GAS1, hits give low values 0.864 | S. cerevisiae deletion strains, locus YNL067W, strain RPL9B, hits give low values 0.873 | S. cerevisiae deletion strains, locus YNL128W, strain TEP1, hits give low values 0.906 | S. cerevisiae deletion strains, locus YNL153C, strain GIM3, hits give low values 0.972 | S. cerevisiae deletion strains, locus YNL183C, strain NPR1, hits give low values 0.871 | S. cerevisiae deletion strains, locus YNL250W, strain rad50, hits give low values 0.956 | S. cerevisiae deletion strains, locus YNL271C, strain bni1, hits give low values 0.958 | S. cerevisiae deletion strains, locus YNL298W, strain CLA4, hits give low values 0.919 | S. cerevisiae deletion strains, locus YNL322C, strain KRE1 (second series), hits give low values 0.969 | S. cerevisiae deletion strains, locus YNL322C, strain KRE1, hits give low values 0.928 | S. cerevisiae deletion strains, locus YNR049C, strain mso1, hits give low values 0.992 | S. cerevisiae deletion strains, locus YNR052C, strain pop2, hits give low values 0.954 | S. cerevisiae deletion strains, locus YOL006C, strain TOP1, hits give low values 0.69 | S. cerevisiae deletion strains, locus YOL012C, strain htz1 0.631 | S. cerevisiae deletion strains, locus YOR001W, strain rrp6, hits give low values 0.943 | S. cerevisiae deletion strains, locus YOR061W, strain CKA2, hits give low values 0.956 | S. cerevisiae deletion strains, locus YOR069W, strain VPS5, hits give low values 0.958 | S. cerevisiae deletion strains, locus YOR080W, strain dia2, hits give low values 0.996 | S. cerevisiae deletion strains, locus YOR083W, strain WHI5, hits give low values 0.905 | S. cerevisiae deletion strains, locus YOR136W, strain idh2, hits give low values 0.942 | S. cerevisiae deletion strains, locus YOR144C, strain elg1, hits give low values 0.973 | S. cerevisiae deletion strains, locus YOR265W, strain rbl2, hits give low values 0.93 | S. cerevisiae deletion strains, locus YOR290C, strain snf2, hits give low values 0.89 | S. cerevisiae deletion strains, locus YOR316C, strain cot1, hits give low values 0.96 | S. cerevisiae deletion strains, locus YPL055C, strain LGE1, hits give low values 0.816 | S. cerevisiae deletion strains, locus YPL106C, strain sse1, hits give low values 1.03 | S. cerevisiae deletion strains, locus YPL241C, strain CIN2, hits give low values 0.962 | S. cerevisiae deletion strains, locus YPR119W, strain clb2, hits give low values 0.966 | S. cerevisiae deletion strains, locus YPR141C, strain kar3, hits give low values 0.971 | S. cerevisiae deletion strains, locus YPR167C, strain met16, hits give low values 0.959
active: S. cerevisiae deletion strains, locus YJR075W, strain HOC1, hits give low values 0.88 | S. cerevisiae deletion strains, locus YKL160W, strain elf1, hits give low values 0.79 | S. cerevisiae deletion strains, locus YKL190W, strain CNB1, hits give low values 0.866 | S. cerevisiae deletion strains, locus YKR001C, strain vps1, hits give low values 0.774 | S. cerevisiae deletion strains, locus YLL001W, strain dnm1, hits give low values 0.885 | S. cerevisiae deletion strains, locus YLL026W, hits give low values 0.85 | S. cerevisiae deletion strains, locus YLR027C, strain aat2, hits give low values 0.808 | S. cerevisiae deletion strains, locus YLR039C, strain RIC1, hits give low values 0.519 | S. cerevisiae deletion strains, locus YLR113W, strain HOG1, hits give low values 0.663 | S. cerevisiae deletion strains, locus YLR221C, strain rsa3, hits give low values 0.734 | S. cerevisiae deletion strains, locus YLR258W, strain gsy2, hits give low values 0.875 | S. cerevisiae deletion strains, locus YLR262C, strain YPT6 (second series), hits give low values 0.518 | S. cerevisiae deletion strains, locus YLR262C, strain YPT6, hits give low values 0.405 | S. cerevisiae deletion strains, locus YLR320W, strain mms22, hits give low values 0.379 | S. cerevisiae deletion strains, locus YLR330W, strain CHS5, hits give low values 0.912 | S. cerevisiae deletion strains, locus YLR342W, strain FKS1 (second series), hits give low values 0.603 | S. cerevisiae deletion strains, locus YLR342W, strain FKS1, hits give low values 0.79 | S. cerevisiae deletion strains, locus YLR418C, strain cdc73, hits give low values 0.774 | S. cerevisiae deletion strains, locus YML032C, strain rad52, hits give low values 0.883 | S. cerevisiae deletion strains, locus YML120C, strain ndi1, hits give low values 0.864 | S. cerevisiae deletion strains, locus YMR125W, strain sto1, hits give low values 0.852 | S. cerevisiae deletion strains, locus YMR205C, strain PFK2, hits give low values 0.784 | S. cerevisiae deletion strains, locus YMR223W, strain ubp8, hits give low values 0.84 | S. cerevisiae deletion strains, locus YNL071W, strain lat1, hits give low values 0.213 | S. cerevisiae deletion strains, locus YNL209W, strain ssb2, hits give low values 0.908 | S. cerevisiae deletion strains, locus YNL233W, strain BNI4, hits give low values 0.808 | S. cerevisiae deletion strains, locus YNL248C, strain rpa49, hits give low values 0.842 | S. cerevisiae deletion strains, locus YNL307C, strain MCK1, hits give low values 0.302 | S. cerevisiae deletion strains, locus YOL147C, strain pex11, hits give low values 0.926 | S. cerevisiae deletion strains, locus YOR070C, strain gyp1, hits give low values 0.79 | S. cerevisiae deletion strains, locus YOR106W, strain vam3, hits give low values 0.739 | S. cerevisiae deletion strains, locus YOR184W, strain ser1, hits give low values 0.536 | S. cerevisiae deletion strains, locus YOR231W, strain MKK1, hits give low values 0.853 | S. cerevisiae deletion strains, locus YOR270C, strain vph1, hits give low values 0.761 | S. cerevisiae deletion strains, locus YPL051W, strain arl3, hits give low values 0.737 | S. cerevisiae deletion strains, locus YPL078C, strain atp4, hits give low values 0.868 | S. cerevisiae deletion strains, locus YPL240C, strain hsp82, hits give low values 0.904 | S. cerevisiae deletion strains, locus YPL256C, strain CLN2, hits give low values 0.75 | S. cerevisiae deletion strains, locus YPR163C, strain tif3, hits give low values 0.766 | S. cerevisiae deletion strains, strain wtn01, hits give low values 0.846 | S. cerevisiae strains, strain wild type, hits give low values 0.805
